Inconclusive results are not listed. Values without a mark were called inactive. The source made the active and inactive calls. Calls come from the whole dose curve; as a rule, active = well fitted curve in the direction sought with a large enough effect; inconclusive = small, poorly fitted or top-dose-only effect, or another doubt; inactive = no such curve, though single readings can be large or run the other way.
Assay: Viability counterscreen for agonist of constitutive androstane receptor (CAR) against the NCATS DSHEA and TCM libraries (AID 1794838); note: 0% is about no effect
Conditions: HepG2 cell viability counterscreen, CAR agonist assay, co-treated with 0.75 µM CAR antagonist; series mostly up to 40 µM
Summary of the method: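 HepG2-CYP2B6-hCAR cells (2,500/well) treated 24 h at 37C with compounds plus 0.75 uM PK11195; viability read by CellTiter-Fluor fluorescence, Ex/Em 405/540 nm.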

Structure (SMILES) | outcome | activity change, negative = cytotoxicity
O=C(/C=C/c1ccc(O)c(O)c1)O[C@@H]1CC(C(=O)O)=C[C@@H](O)[C@H]1O | inactive | –
CC(C)=CCCC(C)(OC1OC(COC2OC(CO)C(O)C2O)C(O)C(O)C1O)C1CCC2(C)C1C(O)CC1C3(C)CCC(OC4OC(CO)C(O)C(O)C4OC4OC(CO)C(O)C(O)C4O)C(C)(C)C3CCC12C (stereo not given) | inactive | –
CC[C@H](CC[C@@H](C)[C@H]1CCC2C3CCC4C[C@@H](O)CC[C@]4(C)C3CC[C@@]21C)C(C)C (stereo not given in full) | inactive | –
O=C(O)CC(O)(C(=O)O)C(O)C(=O)O (stereo not given) | inactive | –
CCCCCC(=O)CC | inactive | –
C=C1CC[C@H](O)C/C1=C\C=C1/CCC[C@]2(C)[C@@H]([C@H](C)CC[C@H](C)C(C)C)CC[C@@H]12 | inactive | –
CC1(C)C2CCC1(C)C(O)C2 (stereo not given) | inactive | –
O[C@@H]1[C@@H](O)[C@H](OC/C=C/c2ccccc2)O[C@H](CO[C@@H]2OC[C@H](O)[C@H](O)[C@H]2O)[C@H]1O | inactive | –
CC(=O)O[C@H]1[C@H](O[C@H]2CC[C@]34C[C@]35CC[C@]3(C)[C@@H]([C@@]6(C)CC[C@@H](C(C)(C)O)O6)[C@@H](O)C[C@@]3(C)[C@@H]5C[C@H](O[C@@H]3O[C@H](CO)[C@@H](O)[C@H](O)[C@H]3O)[C@H]4C2(C)C)OC[C@@H](O)[C@@H]1O | inactive | –
OCC1=C[C@@H](O)[C@@H]2C=CO[C@@H](OC3O[C@H](CO)[C@@H](O)[C@H](O)[C@H]3O)[C@H]12 (stereo not given in full) | inactive | –
CCCCCCCCCC=O | inactive | –
CC(=O)OC1CC2CCC1(C)C2(C)C (stereo not given) | inactive | –
CC(C)=CCCC(C)=CCCC(C)=CCCC=C(C)CCC=C(C)CCC=C(C)C | inactive | –
CCCCCCCCCCCCCCCCCCCCCCCCCCCCCCO | – | 8.74% [at 5 µM]
CC(C)c1ccc(C=O)cc1 | inactive | –
O=Cc1ccccc1O | inactive | –
CC/C=C\C/C=C\C/C=C\C/C=C\CCCCC(=O)O | – | -13.9% [at 5 µM]
C=C1C[C@@]23CC[C@H]4[C@@](C)(CCC[C@@]4(C)C(=O)O[C@@H]4O[C@H](CO)[C@@H](O)[C@H](O)[C@H]4O)[C@@H]2CC[C@]1(O[C@@H]1O[C@H](CO)[C@@H](O)[C@H](O[C@@H]2O[C@H](CO)[C@@H](O)[C@H](O)[C@H]2O)[C@H]1O[C@@H]1O[C@@H](C)[C@H](O)[C@@H](O)[C@H]1O)C3 | inactive | –
C=C1C[C@]23CC[C@H]4[C@@](C)(CCC[C@@]4(C)C(=O)O)[C@@H]2CC[C@@]1(O[C@@H]1O[C@H](CO)[C@@H](O)[C@H](O)[C@H]1O[C@@H]1O[C@H](CO)[C@@H](O)[C@H](O)[C@H]1O)C3 | inactive | –
Cc1ccc(C(C)C)cc1 | inactive | –
Cc1ncc(COP(=O)(O)O)c(C)c1O | inactive | –
OCCc1ccc(O)cc1 | inactive | –
CN(CC(=O)O)C(=N)N | inactive | –
COc1ccc(C(=O)O)cc1 | inactive | –
CC(C)(O)[C@@H]1CC[C@](C)([C@@H]2[C@H](O)C[C@]3(C)C4C[C@@H](O[C@H]5O[C@@H](CO)[C@H](O)[C@@H](O)[C@@H]5O)C5C(C)(C)[C@H](O[C@H]6OC[C@H](O)[C@@H](O)[C@@H]6O)CC[C@]56CC46CC[C@@]23C)O1 (stereo not given in full) | inactive | –
C=CC(=C)CCC=C(C)C | inactive | –
CC1=CCC(O)(C(C)C)CC1 (stereo not given) | inactive | –
CCCCCC/C=C\CCCCCCCC(=O)O | inactive | –
CC(C)=CCC[C@](C)(O[C@@H]1O[C@H](CO)[C@@H](O)[C@H](O)[C@H]1O)[C@H]1CC[C@]2(C)[C@@H]1[C@H](O)C[C@@H]1[C@@]3(C)CC[C@H](O)C(C)(C)[C@@H]3[C@@H](O[C@@H]3O[C@H](CO)[C@@H](O)[C@H](O)[C@H]3O[C@@H]3O[C@@H](C)[C@H](O)[C@@H](O)[C@H]3O)C[C@]12C | inactive | –
C[C@@H]1O[C@@H](OC[C@H]2OC(Oc3c(-c4ccc(O)c(O)c4)oc4cc(O)cc(O)c4c3=O)[C@H](O)[C@@H](O)[C@@H]2O)[C@H](O)[C@H](O)[C@H]1O (stereo not given in full) | inactive | –

Reference: PubChem BioAssay (NCATS)
